Assay outcomes deposited in PubChem by The Scripps Research Institute Molecular Screening Center.
The list is not random: actives were taken first. Their share in the collection is about 3.1%.
pPAFAH inh: pPAFAH (human) enzyme inhibition. recombinant pPAFAH, FP-rhodamine probe fluorescence polarization. inhibition, % at 3.39 µM. 330,000 compounds, 1.5% hits;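 active = inhibition above the mean inhibition across the screen plus 3 SD, cut at about 25% in these data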;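 also: inhibitors block binding of the rhodamine activity-based probe so polarization drops; 0% = enzyme with DMSO and 100% = wells lacking pPAFAH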
Target sequence (Q13093 whole entry, looked up): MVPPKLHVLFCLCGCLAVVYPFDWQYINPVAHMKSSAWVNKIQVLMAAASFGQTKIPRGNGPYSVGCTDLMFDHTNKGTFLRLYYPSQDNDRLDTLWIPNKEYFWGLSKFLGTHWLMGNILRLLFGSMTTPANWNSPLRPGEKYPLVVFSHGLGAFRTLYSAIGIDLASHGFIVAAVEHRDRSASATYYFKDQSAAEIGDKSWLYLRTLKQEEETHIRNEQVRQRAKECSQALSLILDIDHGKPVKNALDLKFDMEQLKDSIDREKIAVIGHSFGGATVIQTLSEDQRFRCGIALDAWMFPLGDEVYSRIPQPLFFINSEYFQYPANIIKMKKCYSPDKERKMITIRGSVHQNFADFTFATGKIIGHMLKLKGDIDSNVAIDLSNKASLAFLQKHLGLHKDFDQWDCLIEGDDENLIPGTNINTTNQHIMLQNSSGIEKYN
PAFAH2 FP inh: inhibitors of human PAFAH2. AID 492956. inhibition, % at 3.39 µM. 340,000 compounds, 0.99% hits. recombinant PAFAH2, FP-rhodamine activity probe, fluorescence polarization;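 active = inhibition above the mean over all tested compounds plus 3 SD, cut at about 30% in these data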;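 also: inhibitors block probe labeling of enzyme so polarization drops; 0% = enzyme with DMSO and 100% = wells lacking PAFAH2 protein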
Rin1-Abl PPI inh: human Rin1-Abl interaction inhibition; 360,000 compounds, 0.4% hits; P00519+Q13671; TR-FRET Rin1/Abl binding, biochemical; inhibition, % at 7.35 µM; AID 588664; in the data active = inhibition above about 5%, passing the limit was not always enough
E coli Lon inh: E. coli protease La inhibition; P0A9M0; purified E. coli Lon protease, fluorescence polarization; AID 602123; inhibition, % at 7.94 µM; 360,000 compounds, 0.42% hits; in the data active = inhibition above about 13%, passing the limit was not always enough;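 also: 0% = enzyme with probe and DMSO and 100% = no enzyme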
PAFAH1B2 FP inh: blocks human PAF acetylhydrolase 1b catalytic subunit 2 | P68402 | AID 492953 | recombinant PAFAH1B2, FP-rhodamine activity probe, fluorescence polarization | inhibition, % at 3.39 µM | 340,000 compounds, 1.2% hits;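 active = inhibition above the mean of all tested compounds plus 3 SD, cut at about 24% in these data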;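 also: 0% = enzyme with DMSO and 100% = wells lacking PAFAH1B2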
Target sequence (P68402 whole entry, looked up): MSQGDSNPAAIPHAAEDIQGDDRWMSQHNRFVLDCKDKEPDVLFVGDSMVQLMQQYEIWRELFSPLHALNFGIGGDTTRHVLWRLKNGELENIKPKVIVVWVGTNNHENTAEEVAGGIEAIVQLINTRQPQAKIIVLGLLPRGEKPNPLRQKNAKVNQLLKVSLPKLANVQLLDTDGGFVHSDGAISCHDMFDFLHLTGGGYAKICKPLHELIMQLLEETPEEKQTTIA
PAFAH1B3 FP inh: inhibitors of human PAFAH1B3. recombinant PAFAH1B3, FP-rhodamine probe, fluorescence polarization. Q15102. 340,000 compounds, 0.28% hits. inhibition, % at 3.39 µM;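 active = inhibition above the screen-wide average of all tested compounds plus 3 SD, cut at about 25% in these data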;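 also: 0% = enzyme with DMSO only and 100% = wells lacking PAFAH1B3 protein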
Rin1 Abl conf: confirmation of inhibitors of human Rin1-Abl interaction | shares compounds with Rin1-Abl PPI inh | TR-FRET Rin1-Abl binding, purified proteins | inhibition, % at 7.35 µM | 1,300 compounds, 49% hits | AID 602124
GFP quencher: quenches GFP fluorescence, counter-screen for Rin1-Abl inhibitors; inhibition, % at 6.75 µM; inhibitors/quenchers counterscreen; 1,300 compounds, 8.5% hits; shares compounds with Rin1-Abl PPI inh;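 also: ABL1-eGFP fusion protein alone without its partner RIN1-SBP; 0% = protein with vehicle and 100% = wells lacking protein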
GFP quench dose: quenches GFP in dose response, Rin1-Abl counter-screen. shares compounds with Rin1-Abl PPI inh. GFP fluorescence interference/quenching counterscreen. IC50, µM. 230 tested, under 10 active; call rule not given here;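 also: ABL1-eGFP fusion protein alone without its RIN1 binding partner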
Numbers without * were called inactive; . = no result given. Rule as the data show it, unless noted: active = inhibition above about 6.5%; inactive = the rest.

SMILES	pPAFAH inh	PAFAH2 FP inh	Rin1-Abl PPI inh	E coli Lon inh	PAFAH1B2 FP inh	PAFAH1B3 FP inh	Rin1 Abl conf	GFP quencher	others
CCOC(=O)CN1C(=O)NC2NC(=O)NC21 (configuration not stated)	3.5	-0.9	14.1*	0.4	0.4	6.5	18.3*	-0.1	GFP quench dose=>67.5
COc1ccc(NC(=O)Nc2cc(C)ccc2OC)cc1	5.9	7.4	5.9*	2.0	4.1	5.0	-1.4	-2.1
FC(F)(F)c1ccc2c(c1)C1C=CCC1C(c1ccncc1)N2 (configuration not stated)	.	8.9	3.7	4.6	1.2	7.0	.	.
N#CC1=C(SCC(=O)Nc2ccc(C(=O)O)cc2)NC(=O)CC1c1ccco1 (configuration not stated)	8.0	0.3	-1.9	-3.3	11.7	11.8	.	.
CCN(CC)S(=O)(=O)c1ccc(N2CCOCC2)c(NC(=O)CN2C(=O)NC3(CCCC3)C2=O)c1	.	8.3	1.8	-9.4	3.6	8.2	.	.
Cc1ccc(Cl)cc1N1CCN(C(CC(C)C)c2nnnn2CC2CCCO2)CC1 (configuration not stated)	-0.6	4.5	7.4*	-0.5	9.8	3.8	-2.2	0.9
O=C1C(=O)c2cccnc2-c2ncccc21	.	.	50.3*	10.7	.	.	48.7*	0.8	GFP quench dose=>67.5
CCC/C(C)=N/NC(=O)c1ccccc1O	-5.2	1.4	0.4	5.5	2.9	-1.8	.	.
C/C(=N/NC(=O)c1cc(O)c(O)c(O)c1)c1ccc([N+](=O)[O-])cc1	.	7.2	40.8*	-7.2	11.1	14.1	45.9*	20.6*
COc1ccc(C2c3c(nc[nH]c3=O)Oc3nc[nH]c(=O)c32)cc1	6.8	-4.2	50.4*	-2.8	5.8	-2.5	63.9*	-1.6	GFP quench dose=>67.5
O=C(CCS(=O)(=O)c1ccc(Br)cc1)N1CCN(c2ccccc2Cl)CC1	6.0	21.0	9.0*	-7.9	2.8	14.6	-1.4	0.2
O=C(N/N=C/c1coc2ccc(Cl)cc2c1=O)c1ccc(O)cc1	.	28.9	0.7	-0.8	0.0	7.8	.	.
COc1ccc2c(CN3CCN(c4ccccc4F)CC3)cc(=O)oc2c1	.	.	-1.4	-1.7	.	.	.	.
COC(=O)c1cc(O)c(O)c(O)c1	0.3	5.2	18.5*	-0.7	8.0	22.0	16.6*	4.1
COc1ccc(/C=C2/C(=O)N(c3ccccc3)N=C2C)cc1OC	.	-3.2	18.5*	-5.5	2.0	7.8	0.9	-0.3
CC(=O)Nc1ccc(C(=O)N/N=C/c2ccc(F)cc2)cc1	-6.5	7.9	10.3*	-1.9	3.7	-1.1	2.9	-1.1
CCC1(C)CC(C#N)(C#N)C(=O)NC1=O (configuration not stated)	.	.	2.0	6.2	.	.	.	.
CCOC(=O)CNC(c1ccccc1)c1cc(Br)ccc1NC(=O)OCC (configuration not stated)	-1.9	-2.4	-5.2	-1.6	2.7	6.1	.	.
COc1cccc(C2=Cc3ccc(F)cc3C(CC(C)=O)N2c2ccc(C#CC3(O)CCCCC3)cc2)c1 (configuration not stated)	.	.	.	-5.0	.	.	.	.
Cc1ccc(C2N(c3cccc(Cl)c3)C(=O)N3CCCN23)cc1 (configuration not stated)	5.2	5.2	29.4*	4.5	3.2	8.4	29.6*	-0.6	GFP quench dose=>67.5
CCOC(=O)N1CCC(Nc2ncnc3c2cnn3-c2ccccc2)CC1	1.1	0.2	9.9*	-10.6	-0.6	13.7	1.7	0.0
Cc1noc(C)c1NC(=O)N(C)C[C@@H]1OCc2cnnn2CCCC(=O)N([C@@H](C)CO)C[C@@H]1C	.	.	0.2	-1.4	.	.	.	.
O=C1N(c2ccc(Cl)cc2)C(c2ccccc2)N2CCCN12 (configuration not stated)	-3.3	-2.0	8.3*	-8.8	4.7	10.6	11.6*	-0.3
CC(C)NC(=O)C1(C)CCCN1C/C=C/c1ccccc1 (configuration not stated)	.	.	-2.2	-10.1	.	.	.	.
O=C(Cc1cccs1)N/N=C\c1ccc([N+](=O)[O-])s1	4.1	13.5	-1.6	3.1	4.9	-3.7	.	.
SMILES	pPAFAH inh	PAFAH2 FP inh	Rin1-Abl PPI inh	E coli Lon inh	PAFAH1B2 FP inh	PAFAH1B3 FP inh	Rin1 Abl conf	GFP quencher	others
N#Cc1ccccc1OCC(=O)N1CCN(C(=O)c2ccco2)CC1	5.7	1.1	-1.2	3.0	5.0	4.7	.	.
Nc1nccnc1C(=O)OCC(=O)NNC(=O)c1ccccc1	6.3	9.9	8.2*	-2.1	6.9	5.3	0.3	2.1
CSc1cccc(NC(=O)C2CCCN(S(C)(=O)=O)C2)c1 (configuration not stated)	.	.	-5.4	-8.0	.	.	.	.
c1ccc(COc2ncnc3c2ncn3CCCNCCN2CCOCC2)cc1	.	6.2	0.3	-3.8	0.3	7.6	.	.
CCOc1c(Cl)cc(C(=O)Nc2ccccc2C(=O)O)cc1Cl	3.3	1.0	13.1*	1.4	1.0	4.9	19.0*	1.0	GFP quench dose=>67.5
O=C1c2ccccc2C(=O)N1/N=C/c1ccc(O)c(O)c1	3.7	8.4	11.1*	4.9	-1.0	13.6	-2.6	6.3
CCOc1ccc(/C=N/Nc2cc(N3CCOCC3)ncn2)c(O)c1	.	.	8.3*	6.2	.	.	1.7	1.7
COC(=O)C/C=C/N(Cc1ccccc1OC)S(=O)(=O)CCl	3.4	2.6	-3.9	-13.7	3.8	6.4	.	.
COc1ccc(Nc2nc(-c3cccc([N+](=O)[O-])c3)nc3ccccc23)cc1	14.4	-6.1	5.7*	-13.7	-8.1	9.0	-1.2	-0.3
COc1ccc(F)cc1C(=O)C1CCCN(Cc2cn(C)c3ccccc23)C1 (configuration not stated)	2.9	-2.7	9.9*	-5.6	-8.3	4.4	0.5	-1.8
CC(=O)NN1C(=O)/C(=C/c2ccc(Br)o2)SC1=S	16.3	9.7	6.5*	1.9	4.7	1.9	-2.1	0.1
